According to PubChem BioAssay (NCATS):
Where “and” joins values, the source holds several entries; their conditions need not be identical. Equal values may be shown once. Records with an inconclusive call do not appear. Entries that show only a call come without a potency. Calls of active or inactive are those of the source. Calls follow the shape of the dose curve; as a rule, active = well fitted cell-killing curve with a large enough effect; inconclusive = small, poorly fitted or top-dose-only effect; inactive = no such curve, though single readings can be large or run the other way.

Assay: qHTS of pediatric cancer cell lines to identify multiple opportunities for drug repurposing: Primary screen for NB-EBc1 cells (AID 1347095)
Conditions: NB-EBc1 neuroblastoma viability, CellTiter-Glo luminescence, 48 h; series mostly up to 46 µM
From the text: Drug repurposing or repositioning has been offered as a strategy for drug development in oncology programs. This approach has special potential for childhood cancers and other rare or orphan diseases, where the expected return on new drug development has been a disincentive to pharmaceuticals. […] In this project we exploit the poly-pharmacology of drugs to discover new indications via phenotypic screening of a panel of 19 well-characterized cell lines derived from solid tumors seen in children and adolescents. The goal is to identify approved drugs with previously unrecognized anticancer properties that has the potential to reveal new mechanisms and biological processes involved in carcinogenesis or drug resistance. We employed a titration-based paradigm (quantitative high-throughput screening or qHTS), where all compounds were tested at multiple concentrations for their effect on cell viability. Concentration-response curves (CRCs) were derived directly from the primary screen, and both potency and efficacy values were used to identify compounds with robust bioactivity profiles. We screened the NIH Chemical Genomics Center (NCGC) Pharmaceutical Collection (NPC) and Mechanism Interrogation Plate (MIPE) small molecule collections of approved and investigational compounds against these cell lines; and measured metabolically active cells after 48 hours of compound treatment as a proxy for cell viability. […] Assay Submitter: Nathalia J. Martinez, National Center for Advancing Translational Sciences, National Institutes of Health, Rockville, MD, USA; email: natalia.martinez@nih.gov Shen, M et al. Quantitative high-throughput phenotypic screening of pediatric cancer cell lines identifies multiple opportunities for drug repurposing. Oncotarget 2017 Dec 19;9(4):4758-4772. PMID 29435139.
The cells were obtained from University of North Carolina (UNC), Pediatric Preclinical Testing Program (PPT), and Coriell Institute (CI). qHTS cell viability assay: Cells were assayed in growth media at a density of 500-1,000 cells/well. Five microliters of cells were dispensed into 1,536-well, white, solid-bottom, TC-treated plates (Greiner Bio One) using a multidrop dispenser and incubated at 37 degrees C, 5% CO2, under a humidified atmosphere for 5 hours. Twenty-three nanoliters of compounds and controls (neutral control DMSO or positive control bortezomib at final concentration of 2.3 µM) were subsequently transferred by Kalypsys pintool. For primary screens, the MIPE collection was tested at 11-point dilutions (final concentrations range from 0.78 nM to 46 µM) and the NPC collection at 8-point dilutions (final concentrations range from 0.59 nM to 46 µM). Compounds tested in follow-up screens were assayed at 11-point dilutions. Cells were incubated for 48 hours, followed by addition of 3 µL of CellTiter-Glo (Promega). After a 15 min incubation at room temperature, samples were analyzed for luminescence intensity using a ViewLux High-throughput CCD imager equipped with clear filters.
Potency is read from the fitted curve at half-maximal effect.

Q: For `O=C(N/N=C/c1ccc([N+](=O)[O-])o1)c1cc([N+](=O)[O-])cc([N+](=O)[O-])c1O`, which Potency is on record?
A: Its Potency is “inactive”.

Q: Which Potency does the source give for `ClCCN1CCCC1` here?
A: The Potency was “inactive”.

Q: Which Potency does the source give for `CCCCCCC(=O)CCCCCC/C=C/C[C@@H](O)[C@H](O)[C@@](N)(CO)C(=O)O` here?
A: The Potency was “inactive”.

Q: For `CN1C(=O)COc2c(C(=O)NC3CN4CCC3CC4)cc(Cl)cc21` (stereo not given), which Potency is on record?
A: Its Potency is “inactive”.

Q: Which Potency does the source give for `Clc1cccc(SC2CCNCC2)n1` here?
A: The Potency was “inactive”.

Q: Which Potency does the source give for `O=[N+]([O-])O[C@H]1CO[C@H]2[C@@H]1OC[C@H]2O[N+](=O)[O-]` here?
A: Its Potency is “inactive”.

Q: For `C[C@](O)(CS(=O)(=O)c1ccc(F)cc1)C(=O)Nc1ccc(C#N)c(C(F)(F)F)c1`, which Potency is on record?
A: Its Potency is 4.69 µM (active).

Q: Which Potency does the source give for `Nc1ccccc1C(=O)O` here?
A: Its Potency is “inactive”.

Q: With `CCC(CC)(CNC(=O)CCCO)c1cccc(OC)c1` as the compound, how does the Potency read?
A: The Potency was “inactive”.

Q: With `C[C@]12CCC(=O)C=C1CC[C@@H]1[C@@H]2CC[C@]2(C)C(=O)CC[C@@H]12` as the compound, how does the Potency read?
A: Its Potency is “inactive”.

Q: With `CCC1(c2ccc(N)cc2)CCC(=O)NC1=O` (stereo not given) as the compound, how does the Potency read?
A: Its Potency is “inactive”.

Q: For `CC(C)c1cccc(C(C)C)c1O`, which Potency is on record?
A: The Potency was “inactive”.

Q: For `Nc1nc(N)nc(NC2CC2)n1`, which Potency is on record?
A: The Potency was “inactive”.

Q: With `[N-]=[N+]=CC(=O)OC[C@H](N)C(=O)O` as the compound, how does the Potency read?
A: Its Potency is “inactive”.

Q: For `c1ccc2c(c1)sc1ccccc12`, which Potency is on record?
A: The Potency was “inactive”.

Q: For `CN1C(=O)NC(=O)C(C)(C2=CCCCC2)C1=O` (stereo not given), which Potency is on record?
A: The Potency was “inactive”.

Q: With `NC1=NC(=O)C(c2ccccc2)O1` (stereo not given) as the compound, how does the Potency read?
A: Its Potency is “inactive”.

Q: Which Potency does the source give for `CCCCCCCCCC(=O)O[C@H]1CC[C@H]2[C@@H]3CCC4=CC(=O)CC[C@@H]4[C@H]3CC[C@]12C` here?
A: Its Potency is “inactive”.

Q: With `CC(C(=O)c1ccccc1)N(C)C` (stereo not given) as the compound, how does the Potency read?
A: Its Potency is “inactive”.

Q: Which Potency does the source give for `Cc1ncsc1CCCl` here?
A: Its Potency is “inactive”.

Q: With `CCC1(CC)C(=O)C=CNC1=O` as the compound, how does the Potency read?
A: Its Potency is “inactive”.

Q: Which Potency does the source give for `CCN[C@@H](C)Cc1cccc(C(F)(F)F)c1` here?
A: The Potency was “inactive”.

Q: For `O=P1(N(CCCl)CCCl)NCCCO1` (stereo not given), which Potency is on record?
A: The Potency was “inactive”.

Q: For `Oc1ccc(Cl)cc1`, which Potency is on record?
A: Its Potency is “inactive”.

Q: Which Potency does the source give for `C[C@H]1[C@@H]2Cc3ccc(O)cc3[C@@]1(C)CCN2C` here?
A: The Potency was “inactive”.

Q: With `NCCc1ccc(O)cc1` as the compound, how does the Potency read?
A: The Potency was “inactive”.

Q: For `C[N+]1(CCF)[C@@H]2CC[C@H]1CC(OC(=O)C(O)(c1ccccc1)c1ccccc1)C2` (stereo not given in full), which Potency is on record?
A: Its Potency is “inactive”.

Q: With `CC(Cc1ccccc1)N(C)Cc1ccco1` (stereo not given) as the compound, how does the Potency read?
A: Its Potency is “inactive”.

Q: Which Potency does the source give for `CCN[C@@H](C)Cc1ccccc1` here?
A: The Potency was “inactive”.

Q: For `COC(=O)C(Cl)C(=O)OC`, which Potency is on record?
A: The Potency was “inactive”.

Q: With `CCC(C)C(C)(COC(N)=O)COC(N)=O` (stereo not given) as the compound, how does the Potency read?
A: Its Potency is “inactive”.

Q: With `O=C(O)CCCc1ccc(N(CCCl)CCCl)cc1` as the compound, how does the Potency read?
A: The Potency was 11.9 µM (active) and 1.05 µM (active).

Q: For `COc1cc(OC)c(OC)cc1C=O`, which Potency is on record?
A: The Potency was “inactive”.

Q: For `CCN(CC)CCc1c[nH]c2ccccc12`, which Potency is on record?
A: The Potency was “inactive”.

Q: For `CN1CC[C@]23c4c5ccc(O)c4O[C@H]2[C@@H](O)CC[C@H]3[C@H]1C5`, which Potency is on record?
A: The Potency was “inactive”.

Q: With `NC(=O)CS(=O)C(c1ccccc1)c1ccccc1` (stereo not given) as the compound, how does the Potency read?
A: Its Potency is “inactive”.

Q: For `O=c1c(C2CC(c3ccc(-c4ccc(Br)cc4)cc3)Cc3ccccc32)c(O)sc2ccccc12` (stereo not given), which Potency is on record?
A: The Potency was 7.5 µM (active).

Q: With `c1ccc(N2CCNCC2)cc1` as the compound, how does the Potency read?
A: The Potency was “inactive”.

Q: Which Potency does the source give for `O=c1[nH]c2ccccc2n1C1CCNCC1` here?
A: Its Potency is “inactive”.

Q: Which Potency does the source give for `COc1cccc([C@@]2(O)CCCC[C@@H]2CN(C)C)c1` here?
A: Its Potency is “inactive”.
